Results on seven compounds are retold here after PubChem BioAssay (Tox21).

Experiment [1] can be described thus: Nuclear factor erythroid 2-related factor 2/antioxidant responsive element (Nrf2/ARE) small molecule agonists: luciferase reporter gene qHTS assay in human keratinocytes (AID 1919969). Note: nearly all actives have a fitted effect of over 35% in size. Note: potency is the fitted concentration of half-maximal effect. On the technique in general: In a reporter assay the amount or activity of a reporter protein is the signal.
Experiment [2] concerns the target KiSS-1 receptor (Homo sapiens) (UniProt Q969F8). Put plainly: Human kisspeptin (KISS1R) small molecule agonists, calcium flux assay in KISS1R-HEK293 cells (AID 1920064; active = well fitted activation curve with a large enough effect in the repeat runs). Put shortly: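 Concentration-response testing used 15 concentrations in triplicate on human KISS1R-expressing HEK293 cells. Calcium-dependent fluorescence (Ex/Em 480/540) was followed kinetically for 3 min after compound transfer.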

The nature of experiment [3]: G protein-coupled receptor (GPCR) small molecule agonists, calcium flux assay: HEK293 wild type cell line counter screen (AID 1920065). The method, boiled down: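 Fluorescence intensity signals activation. After overnight (18 h) culture and a 1 h calcium dye load at 37 C, compounds are added by pin tool and the plate read at 480/540 nm for 3 min in 1 s steps.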
On the technique in general: A change in cytosolic calcium serves as a functional read-out for many receptors and channels.

Experiment [4] can be described thus: p53 small molecule agonists, cell-based qHTS assay with human liver microsomes (AID 1963577).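 Note: p53 response element beta-lactamase reporter cells with liver microsomes plus NADPH.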 The method, boiled down:
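Reporter activation was measured by LiveBLAzer fluorescence intensity in p53RE-bla cells, which had been exposed to compounds for 16 h at 37 C alongside 0.5 mg/mL human liver microsomes and 0.5 mg/mL NADPH (final concentrations).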
In general terms: qHTS replaces the single test concentration by a dilution series.

Experiment [5] in a line: p53 small molecule agonists, cell-based qHTS assay with rat liver microsomes (AID 1963578). The method, boiled down:
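Compound in DMSO added to p53RE-bla cells 5 h post-plating; rat microsomes/NADPH 0.5 mg/mL final; 16 h, 37 C; LiveBLAzer 2 h RT.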

The nature of experiment [6]: p53 small molecule agonists, cell-based qHTS assay with human liver microsomes: qHTS cell viability counter screen (AID 1963579). Note: nearly all actives have a fitted effect of over 45% in size. Put shortly: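 HLM-supplemented (0.5 mg/mL final) and NADPH-supplemented (0.5 mg/mL final) p53RE-bla cultures, 4,000 cells per well, were dosed with compounds in DMSO for 16 h at 37 C; luminescent ATP detection (CellTiter-Glo, 30 min, room temperature) quantified surviving cells.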

Experiment [7] is described as follows: p53 small molecule agonists, cell-based qHTS assay with rat liver microsomes: qHTS cell viability counter screen (AID 1963580). Note: nearly all actives have a fitted effect of over 45% in size. Put shortly: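 Rat liver microsome (0.5 mg/mL final) and NADPH (0.5 mg/mL final) co-incubation with compounds for 16 h at 37 C on HCT-116 p53RE-bla cells; cytotoxicity taken from intracellular ATP luminescence.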
A short description of experiment [8]: p53 small molecule agonists, cell-based qHTS assay: qHTS cell viability counter screen (AID 1963581). Note: nearly all actives have a fitted effect of over 45% in size. Put shortly:
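Luminescence from CellTiter-Glo, reflecting ATP content, serves as the cytotoxicity measure; it is taken after the 2 h reporter substrate step in HCT-116 p53RE-bla cells dosed for 16 h at 37 C.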

Experiment [9] is described as follows: p53 small molecule agonists, cell-based qHTS assay (AID 1963582; active = well fitted activation curve with a large enough effect in the signal ratio in the repeat runs, not every such curve was filed as active; the % refers to the signal ratio). Put shortly: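 After plating, p53RE-bla cells sat 5 h in the incubator; compounds or DMSO vehicle were pinned in; a 16 h incubation at 37 C followed; FRET substrate was added and, 2 h later at RT, fluorescence was measured.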
Experiment [10] has as its target 5-hydroxytryptamine receptor 2A (Homo sapiens) (UniProt P28223). Put plainly: 5-hydroxytryptamine receptor 2A (HTR2A) small molecule agonists, cell-based qHTS assay (AID 1963587). Note: nearly all actives have a fitted effect of over 30% in size. Note: potency is the fitted concentration of half-maximal effect. The method, boiled down:
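Kinetic calcium-flux fluorescence (2 min, 1 sec intervals) after compound addition in agonist mode. HTR2A-CHO cells were cultured 18 h, then dye-loaded 1 h at 37 C.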

Experiment [11] addresses Muscarinic acetylcholine receptor M1 (Homo sapiens) (UniProt P11229). Nature of the experiment: Cholinergic receptor muscarinic 1 (CHRM1) small molecule antagonists, cell-based qHTS assay (AID 1963588). Note: nearly all actives have a fitted effect of over 40% in size. The method, boiled down:
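Compounds were tested at 15 concentrations in three independent runs. Dye-loaded CHRM1-CHO cells were exposed 5 min at room temperature before stimulation by acetylcholine added at 50nM. Intracellular calcium was read kinetically on FDSS for 3 min.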

The target is the same in experiment [12]. Nature of the experiment: Cholinergic receptor muscarinic 1 (CHRM1) small molecule agonists, cell-based qHTS assay (AID 1963589). Note: nearly all actives have a fitted effect of over 35% in size. Put shortly: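 Fluorescent calcium dye reports M1 activation in stably transfected CHO cells. Compounds, 15 concentrations, added after 1 h dye loading at 37 C; kinetic reading at 1 sec intervals.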
Experiment [13] in a line: cAMP Responsive Elements (CRE) small molecule agonists, cell-based qHTS assay (AID 1963590). The method, boiled down: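 Compound exposure lasted 3 h at 37 C/5% CO2 in CRE-bla HEK 293T cells grown in assay medium with 10% dialyzed FBS and 25 mM HEPES. Reporter signal came from LiveBLAzer B/G FRET substrate, 2 h, room temperature.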
Experiment [14] is described as follows: cAMP Responsive Elements (CRE) small molecule antagonists, cell-based qHTS assay (AID 1963591; active = well fitted inhibition curve with a large enough effect in the signal ratio in the repeat runs, not every such curve was filed as active; the % refers to the signal ratio). The method, boiled down:
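Stimulation used NKH477 at a final 0.25 uM for 3 h in compound-treated CRE-bla HEK293T cells, seeded 18 h beforehand. Reporter activity was measured with LiveBLAzer B/G FRET substrate after 2 h at room temperature.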

The target of experiment [15] is Beta-2 adrenergic receptor (Homo sapiens) (UniProt P07550). Nature of the experiment: Adrenergic beta2 receptor (ADRB2) small molecule antagonists, cell-based qHTS assay (AID 1963592). Note: series mostly up to about 92 µM; nearly all actives have a fitted effect of over 50% in size. Put shortly: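 Assay format: CHO-ADRB2 cells, 18-20hr seeding at 37C/5% CO2, then compound plus 1nM isoproterenol agonist mix for 0.5hr RT. Homogeneous time-resolved fluorescence cAMP detection after 1hr, expressed as 665/615 nm ratio.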

For experiment [16] the target is unchanged. Nature of the experiment: Adrenergic beta2 receptor (ADRB2) small molecule agonists, cell-based qHTS assay (AID 1963593).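 Note: CHO cells stably overexpressing human ADRB2.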 The method, boiled down:
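CHO cells stably over-expressing ADRB2 were plated overnight at 37C, then dosed with compounds plus a stimulation mix containing 100uM IBMX and 25uM Ro-20-1724 for 0.5hr at room temperature. cAMP was measured by HTRF competition, 1hr.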

The target in experiment [17] is D(2) dopamine receptor (Homo sapiens) (UniProt P14416). Nature of the experiment: Dopamine D2 receptor (DRD2) small molecule agonists, cell-based qHTS assay (AID 1963594). Note: nearly all actives have a fitted effect of over 35% in size. The method, boiled down:
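cAMP accumulation in DRD2-HEK293 cells measured by HTRF after 1 h detection; compounds added 10 min before NKH477 (200nM […]) forskolin-analogue stimulation, 30 min at room temperature, with Ro20-1724 present at 0.1 mM final.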

Experiment [18] shares this target. Nature of the experiment: Dopamine D2 receptor (DRD2) small molecule antagonists, cell-based qHTS assay (AID 1963595; active = well fitted inhibition curve with a large enough effect in the signal ratio in the repeat runs, with a control signal flat; the % refers to the signal ratio). The method, boiled down: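 In this cell-based antagonist screen, compounds act for 10 min at room temperature before a 30 min challenge with 12 nM quinpirole and 200 nM NKH477. cAMP is quantified by HTRF competition in DRD2-HEK293 cells containing 0.1 mM Ro20-1724.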

The target in experiment [19] is Gonadotropin-releasing hormone receptor (Homo sapiens) (UniProt P30968). Nature of the experiment: Human gonadotropin-releasing hormone receptor (GnRHR) small molecule agonists, calcium flux assay in GnRHR-HEK293 cells (AID 1920063). Note: nearly all actives have a fitted effect of over 35% in size. The method, boiled down:
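Intracellular calcium rise is the read-out: engineered human GnRHR HEK293 cells, dye-loaded, are exposed to DMSO-dissolved compounds and fluorescence at Ex/Em 480/540 is tracked for 3 min.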

Experiment [20] has as its target 5-hydroxytryptamine receptor 2A (Homo sapiens) (UniProt P28223). Put plainly: 5-hydroxytryptamine receptor 2A (HTR2A) small molecule antagonists, cell-based qHTS assay (AID 1963586). Note: nearly all actives have a fitted effect of over 45% in size. The method, boiled down: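 CHO cells stably expressing human HTR2A were plated for 18 h at 37 C, then loaded with calcium dye for 1 h. Compounds were preincubated 5 min at room temperature before DOI (4 nM solution) was added. Kinetic fluorescence was read for 3 min.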

Where “and” joins values, the source holds several entries; their conditions need not be identical. Identical values can stand only once. Records with an inconclusive call do not appear. More than one record can exist for a structure, and the calls need not agree. Calls of active or inactive are those of the source. Unless noted, calls come from the whole dose curve.

Beta-2 adrenergic receptor (Homo sapiens), sequence (P07550 whole entry, looked up): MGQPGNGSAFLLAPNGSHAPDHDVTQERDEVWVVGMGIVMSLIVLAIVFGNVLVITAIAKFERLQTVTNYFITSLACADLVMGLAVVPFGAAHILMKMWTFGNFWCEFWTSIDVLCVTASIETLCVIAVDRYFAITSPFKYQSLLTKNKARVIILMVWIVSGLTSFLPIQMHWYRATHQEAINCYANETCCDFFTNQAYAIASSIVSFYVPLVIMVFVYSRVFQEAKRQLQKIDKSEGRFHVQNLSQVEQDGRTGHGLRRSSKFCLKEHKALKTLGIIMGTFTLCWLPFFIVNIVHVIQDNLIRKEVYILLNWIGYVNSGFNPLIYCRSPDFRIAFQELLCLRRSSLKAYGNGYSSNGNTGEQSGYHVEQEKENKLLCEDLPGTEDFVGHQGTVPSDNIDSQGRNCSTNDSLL
5-hydroxytryptamine receptor 2A (Homo sapiens), sequence (P28223 whole entry, looked up): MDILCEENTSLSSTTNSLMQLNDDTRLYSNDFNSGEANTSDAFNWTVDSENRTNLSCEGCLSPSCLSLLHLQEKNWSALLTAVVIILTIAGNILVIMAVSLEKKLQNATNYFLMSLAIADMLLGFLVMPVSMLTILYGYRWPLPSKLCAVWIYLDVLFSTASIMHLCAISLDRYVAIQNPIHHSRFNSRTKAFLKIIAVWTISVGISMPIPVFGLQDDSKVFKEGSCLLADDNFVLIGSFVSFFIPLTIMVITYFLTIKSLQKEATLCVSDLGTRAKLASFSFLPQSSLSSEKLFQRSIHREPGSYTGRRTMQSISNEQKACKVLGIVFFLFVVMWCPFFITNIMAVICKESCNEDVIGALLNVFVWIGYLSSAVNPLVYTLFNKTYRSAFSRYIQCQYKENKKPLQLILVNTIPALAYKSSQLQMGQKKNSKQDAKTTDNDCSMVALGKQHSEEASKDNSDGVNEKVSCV
Gonadotropin-releasing hormone receptor (Homo sapiens), sequence (P30968 whole entry, looked up): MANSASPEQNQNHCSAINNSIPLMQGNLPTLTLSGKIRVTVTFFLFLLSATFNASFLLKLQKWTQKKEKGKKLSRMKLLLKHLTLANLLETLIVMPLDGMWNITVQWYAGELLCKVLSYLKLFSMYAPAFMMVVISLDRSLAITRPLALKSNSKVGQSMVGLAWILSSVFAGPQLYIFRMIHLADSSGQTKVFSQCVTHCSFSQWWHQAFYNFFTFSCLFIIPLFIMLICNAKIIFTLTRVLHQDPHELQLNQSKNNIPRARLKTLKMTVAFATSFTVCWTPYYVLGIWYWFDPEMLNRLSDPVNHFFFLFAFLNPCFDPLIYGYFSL
KiSS-1 receptor (Homo sapiens), sequence (Q969F8 whole entry, looked up): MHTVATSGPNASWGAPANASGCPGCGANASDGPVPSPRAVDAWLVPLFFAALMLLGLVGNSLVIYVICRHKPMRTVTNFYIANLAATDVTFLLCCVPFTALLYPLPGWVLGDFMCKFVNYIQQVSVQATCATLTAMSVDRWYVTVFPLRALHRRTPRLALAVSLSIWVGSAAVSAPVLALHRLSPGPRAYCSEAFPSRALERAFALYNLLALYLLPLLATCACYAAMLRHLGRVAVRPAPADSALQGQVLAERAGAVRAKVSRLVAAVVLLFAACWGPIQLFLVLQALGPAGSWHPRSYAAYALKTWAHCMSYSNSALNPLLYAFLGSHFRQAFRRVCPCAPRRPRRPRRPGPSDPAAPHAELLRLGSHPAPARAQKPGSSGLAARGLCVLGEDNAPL
Muscarinic acetylcholine receptor M1 (Homo sapiens), sequence (P11229 whole entry, looked up): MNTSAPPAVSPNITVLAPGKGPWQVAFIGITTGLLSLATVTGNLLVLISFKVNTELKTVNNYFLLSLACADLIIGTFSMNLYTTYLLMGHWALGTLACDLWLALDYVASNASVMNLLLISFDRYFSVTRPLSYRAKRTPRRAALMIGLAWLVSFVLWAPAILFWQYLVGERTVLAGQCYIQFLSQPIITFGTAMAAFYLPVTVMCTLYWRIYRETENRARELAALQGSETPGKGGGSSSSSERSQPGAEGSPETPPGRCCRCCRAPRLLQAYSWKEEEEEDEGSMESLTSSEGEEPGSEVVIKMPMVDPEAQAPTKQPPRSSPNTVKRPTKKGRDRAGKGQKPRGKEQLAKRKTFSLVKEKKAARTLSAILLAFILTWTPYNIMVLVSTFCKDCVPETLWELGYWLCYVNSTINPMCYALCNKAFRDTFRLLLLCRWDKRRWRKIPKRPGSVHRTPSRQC
D(2) dopamine receptor (Homo sapiens), sequence (P14416 whole entry, looked up): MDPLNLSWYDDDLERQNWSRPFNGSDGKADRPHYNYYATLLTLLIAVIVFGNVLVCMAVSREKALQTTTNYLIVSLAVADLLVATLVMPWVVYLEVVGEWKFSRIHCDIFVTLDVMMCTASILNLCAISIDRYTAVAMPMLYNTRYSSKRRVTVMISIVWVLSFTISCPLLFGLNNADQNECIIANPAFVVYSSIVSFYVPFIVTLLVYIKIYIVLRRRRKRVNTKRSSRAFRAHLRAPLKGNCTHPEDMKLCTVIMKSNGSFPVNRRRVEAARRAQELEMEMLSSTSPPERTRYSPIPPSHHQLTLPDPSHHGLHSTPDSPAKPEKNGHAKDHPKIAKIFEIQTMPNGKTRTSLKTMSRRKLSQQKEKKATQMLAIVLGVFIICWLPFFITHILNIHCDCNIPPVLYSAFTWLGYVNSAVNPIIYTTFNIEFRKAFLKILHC

For `CC(O)CCO` (stereo not given), the Potency entry in experiment [1], in experiment [2], in experiment [3], in experiment [4], in experiment [5] and in experiment [6] was “inactive” in each case. For the same compound, the Potency entry in [7], in experiment [8], in [9], in experiment [10], in experiment [11] and in [12] was “inactive” in each case. Moreover, the Potency result in [13], in [14], in [15], in [16], in experiment [17] and in experiment [18] was “inactive” in each case.
For `C[C@]12CC[C@H]3[C@@H](CC=C4C[C@@H](O)CC[C@@]43C)[C@@H]1CC[C@@H]2O`, the Potency result in experiment [19], in experiment [3], in [4], in experiment [5], in experiment [6] and in experiment [7] was “inactive” each time. The Potency result in [8], in experiment [9], in [13], in experiment [14], in experiment [15] and in [17] was “inactive” throughout. Besides, in experiment [18], the Potency result is “inactive”.
Regarding `CC1=C2[C@H]3OC(=O)[C@@H](C)[C@@H]3CC[C@@]2(C)C=CC1=O`, the Potency result in experiment [1], in [19], in experiment [2], in experiment [3], in experiment [6] and in [7] was “inactive” throughout. For the same compound, the Potency result in [8], in experiment [20], in [10], in experiment [11], in experiment [12] and in experiment [13] was “inactive” in each case. Further, the Potency result in [14], in experiment [15], in [16] and in [17] was “inactive” in each case.
In the case of `CN(C)C(=S)SSC(=S)N(C)C`, the Potency result is “inactive and 96.9 nM (active)” in experiment [1]; “inactive and 27.5 µM (active)” in experiment [10]. Also, the Potency entry in experiment [2], in experiment [3], in experiment [4], in [5], in [8] and in experiment [9] was “inactive” each time. The Potency result in experiment [20], in [11], in experiment [12], in experiment [15] and in experiment [18] was “inactive” each time.
As for `Clc1ccc(C(Cl)(Cl)Cl)cn1`, the Potency result in experiment [1], in experiment [2], in experiment [3], in experiment [4], in experiment [5] and in [6] was “inactive” in each case. Also, the Potency entry in [7], in experiment [8], in [9], in experiment [20], in [10] and in experiment [11] was “inactive” throughout. Also, the Potency entry in [12], in [13], in [14], in experiment [15], in [17] and in experiment [18] was “inactive” throughout.
As for `CNC(=O)Oc1cccc2c1OC(C)(C)C2`, the Potency result in experiment [19], in [3], in [6], in [7], in [8] and in experiment [9] was “inactive” throughout. For the same compound, the Potency entry in [10], in [11], in experiment [12], in experiment [13], in [14] and in experiment [15] was “inactive” each time. Besides, the Potency entry in experiment [16], in experiment [17] and in experiment [18] was “inactive” each time.
For `Nc1ccccc1`, the Potency result in [19], in experiment [2], in experiment [3], in [4], in [5] and in experiment [6] was “inactive” in each case. Further, the Potency entry in experiment [7], in experiment [9], in experiment [20], in experiment [10], in experiment [11] and in experiment [12] was “inactive” in each case. Further, the Potency entry in experiment [13], in [14], in experiment [16], in experiment [17] and in experiment [18] was “inactive” in each case.
